# Reference: PubChem BioAssay AID1563 (The Scripps Research Institute Molecular Screening Center, 2009)
# This is one part of the list. Unmarked numbers belong to inactive results. Cut-off read from the data, not from the text of the source: active = activation above about 21%; inactive = the rest.
# Target: Sphingosine 1-phosphate receptor 1 (Homo sapiens) (UniProt P21453)
# Assay: activation of human S1P1 receptor – cell-based, counter-screen for S1P4 agonist project (AID 1563);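 note: 0% = vehicle wells and 100% = reference agonist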
# Conditions: S1P1 agonist cell-based assay, at 4.98 µM, stronger effect = higher value
# Sequence of Sphingosine 1-phosphate receptor 1 (Homo sapiens) (P21453 whole entry, looked up): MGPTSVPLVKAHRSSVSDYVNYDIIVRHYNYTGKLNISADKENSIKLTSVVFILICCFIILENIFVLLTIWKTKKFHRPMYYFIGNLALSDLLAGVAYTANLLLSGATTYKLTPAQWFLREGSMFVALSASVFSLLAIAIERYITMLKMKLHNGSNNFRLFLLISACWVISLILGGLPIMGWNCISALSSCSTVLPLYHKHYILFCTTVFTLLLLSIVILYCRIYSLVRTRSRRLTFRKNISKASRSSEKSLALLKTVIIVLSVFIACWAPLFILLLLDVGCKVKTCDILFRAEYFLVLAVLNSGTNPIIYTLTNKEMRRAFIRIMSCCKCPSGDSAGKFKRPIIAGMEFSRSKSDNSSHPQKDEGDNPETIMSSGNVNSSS
smiles,measurement,value
CC(C)N(CC#CCC1(O)c2ccccc2-c2ccccc21)C(C)C,activation,1.18%
